Bioassay records deposited in PubChem BioAssay by National Center for Advancing Translational Sciences (NCATS).
Pf Dd2 growth = inhibitors of Plasmodium falciparum Dd2 growth; Potency, µM (titrated, usually from 28.9 µM), hits mostly inhibitors; P. falciparum Dd2 growth, SYBR Green, 72 h; 120,000 tested, 4.3% active; active = well fitted inhibition curve with a large enough effect; note: nearly all actives have a fitted effect of over 65% in size
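Readout: SYBR Green fluorescence, 485 nm excitation, 535 nm emission, after ~16 h lysis at 37C. Before that, Dd2-infected red cells (2.5% hematocrit) grew 72 h with compound, 29 uM top final concentration.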
Large screens that a line does not name were inactive. Shown is part of a subset that was picked to be rich in hits.

Cc1cnc(-c2ccccc2)n1C1CCCN(C(=O)c2ccnn2C)C1 (stereo not given)	none
CC(C)C[C@H](NC(=O)Cn1nc2c(cc1=O)CCCCC2)c1nnc2ccccn12	none
Cn1nc(-c2cccs2)cc1[C@H]1CN2CC[C@H]1C[C@@H]2COC(=O)Nc1cccc(C(F)(F)F)c1	none
COc1cccc(CN2C(=O)CCCCC2C(=O)NC2CCCCCC2)c1 (stereo not given)	Pf Dd2 growth 8.9µM
Cn1cnc(S(=O)(=O)N2CCCN(C(=O)c3ccncc3)CCNC(=O)CC2c2ccccc2)c1 (stereo not given)	none
CC(=O)Nc1ccc(S(=O)(=O)N2C[C@@H]3C[C@H](C2)c2ccc(-c4ccc(OC(F)(F)F)cc4)c(=O)n2C3)cc1	none
COc1ccc(-c2noc(CN3CCN(c4cccc(Cl)c4)CC3)n2)cc1	none
COc1ccc(CCN2C(=O)O[C@@H]3CN(C(=O)CN)C[C@@H]32)cc1	none
CC(C)CCNc1nc(Nc2ccccc2)c2cnn(C)c2n1	Pf Dd2 growth 10µM
CCn1cc(C(=O)NCCc2ccccc2)c(=O)c2cc(S(=O)(=O)N(C)C3CCCCC3)ccc21	none
COc1ccc(C(=O)N2CC3(CCN(C)CC3)c3cc(OC)c(OCc4ccccc4)cc32)cn1	none
C[C@@H](NC(=O)C[C@@H]1c2nc(NC(=O)CC(C)(C)C)sc2C[C@@H]2[C@](C)(CO)[C@H](O)CC[C@]21C)c1ccccc1	Pf Dd2 growth 11µM
CC(C)(C)CC(=O)Nc1nc2c(s1)C[C@@H]1[C@](C)(CO)[C@H](O)CC[C@@]1(C)[C@@H]2CC(=O)O	none
Cc1ccc(Cn2c(CO)cnc2SCc2ccc(F)cc2)cc1	none
O=C([C@@H]1CNC[C@H](C(=O)N2CCC(c3ccncn3)CC2)C1)N1CCCC1	none
Cc1cc(Cl)ccc1-c1ccccc1CN	Pf Dd2 growth 8.9µM
Cc1n[nH]c(C)c1CCC(=O)Nc1ccc2c(c1)C(=O)N1CCC[C@H]1C(=O)N2	none
COC(=O)c1ccc2c(c1)nc1n2[C@@H](CNC(=O)NC2CCCCC2)COC1	none
O=C(NC1CCOC2(CCOCC2)C1)c1csc(Cc2ccccc2)n1 (stereo not given)	none
CC(C)(C)CC(=O)Nc1ccc([C@H]2OCC(=O)N(CCN)[C@@H]2CO)cc1	none
COCC1CN(C(=O)c2ocnc2C)CC12CCNCC2 (stereo not given)	none
CNCc1ccccc1C(F)(F)F	none
CC(c1cccs1)N(C)S(C)(=O)=O (stereo not given)	none
CCOC(=O)C1CCN(c2cc3c(cc2NC(=O)c2ccc(OC)c(OC)c2)n(C)c(=O)n3C)CC1	Pf Dd2 growth 8.91µM
CCOC(=O)c1cnc2c(ccc3ccccc32)c1Nc1cccc(OC)c1	none
Cn1nccc1C(=O)N1CCCCCCNC(=O)[C@@H]2C[C@@H](c3nc(Cc4ccccc4)no3)C[C@@H]21	none
CC(C)c1ccc(NC(=O)c2ccc3c(c2)CCN3S(=O)(=O)c2ccccc2)cc1	Pf Dd2 growth 8.9µM
NCc1ccccc1-c1ccc(O)cc1	none
Cc1ccc2nc(Cl)c3cc(C(=O)NC4CCCCCC4)sc3c2c1	none
COc1cc(C(=O)Nc2ccc(NC(=O)c3ccc(C(C)(C)C)cc3)cc2)cc(OC)c1OC	none
Cc1nc2cccnc2n1CC1CCCN(C(=O)Nc2cccc(C(F)(F)F)c2)C1 (stereo not given)	Pf Dd2 growth 11.2µM
COc1ccc(CN2Cc3[nH]cnc3C[C@H]2C(=O)NCc2ccc(Cl)cc2)c2ccccc12	none
N#CCn1nc2n(c1=O)CCN(S(=O)(=O)c1cccc3cccnc13)CC2	none
O=C(NCCc1ccncc1)C1CN(Cc2cccnc2)CC12CCOCC2 (stereo not given)	none
CCn1c2c(c(=O)n3ncc(C(=O)Nc4ccc(C(=O)OC)cc4)c13)CN(Cc1ccc(OC)cc1)CC2	Pf Dd2 growth 10µM
COc1ccc(-c2noc([C@@H]3C[C@H](NCc4ccc(S(C)(=O)=O)cc4)CN3C)n2)cc1	none
CCn1c2c(c(=O)n3ncc(C(=O)Nc4ccc(F)cc4Cl)c13)CN(Cc1ccc(OC)cc1)CC2	Pf Dd2 growth 11.2µM
COc1cc(Cl)c(C)cc1NC(=O)CN1C(=O)NC(c2ccc(Cl)cc2)C2=C1COC2=O (stereo not given)	none
Cc1nc(-c2cccs2)cc([C@H]2CN3CC[C@H]2C[C@@H]3CNC(=O)c2ccco2)n1	none
Clc1ccccc1Nc1cnc2ccc(N3CCOCC3)nn12	none
CN1Cc2cccn2CC1CNC(=O)c1ccoc1 (stereo not given)	none
CCOC(=O)c1sc(NC(=O)C(C)Sc2nc(-c3ccccc3)cc(C(F)(F)F)n2)c(C(=O)OC)c1C (stereo not given)	Pf Dd2 growth 0.71µM
COc1ccc(CN2Cc3[nH]cnc3C[C@H]2C(=O)N(C)Cc2ccccc2)c2ccccc12	Pf Dd2 growth 5.6µM
O=C(O)c1cccc(-c2cc(C(F)(F)F)ccc2Cl)c1	none
Cc1ccccc1-c1nccn2c(C3CN(Cc4ccccc4O)C3)ncc12	Pf Dd2 growth 0.35µM
CCOC(=O)c1cnc2ccc(OCC)cc2c1Nc1cc(Cl)c(OC)cc1OC	none
Cn1nc(-c2ccc(F)cc2)cc1[C@H]1CN2CC[C@H]1C[C@@H]2COC(=O)Nc1cccc(C(F)(F)F)c1	none
CCN1CC(c2ccccc2)CC2(CCN(C(=O)c3cnc(C)nc3)CC2)C1 (stereo not given)	none
CNC(=O)N1CCC(Cc2noc(-c3ccncc3)n2)C1 (stereo not given)	none
Cc1nc(C2CCCC2)cc([C@H]2CN3CC[C@H]2C[C@@H]3CNC(=O)c2ccco2)n1	none
CN1C[C@@H](NC(=O)c2cnccn2)C[C@H]1c1nc(-c2ccc(OC(F)(F)F)cc2)no1	Pf Dd2 growth 14µM
CCOc1ccc(CC(=O)N2C[C@@H](COC)[C@H](c3nc(C)no3)C2)cc1	none
COCCCNc1nc(NCc2cccc(Cl)c2)c2cnn(C)c2n1	none
COc1ccc(-c2cc(N3CCC(NC(=O)COc4ccccc4C)CC3)n[nH]2)cc1	none
C[C@]1(CO)[C@H]2Cc3sc(NC(=O)c4ccc(F)cc4)nc3[C@@H](CC(=O)O)[C@]2(C)CC[C@H]1O	none
COCc1noc([C@@H]2CN(C(=O)C3(C)CCCCC3)C[C@H]2CO)n1	none
COc1ccc(Cl)cc1C(=O)N1CCC2(CC1)CC(O)CCO2 (stereo not given)	none
Cc1nc(-c2cccs2)cc([C@H]2CN3CC[C@H]2C[C@@H]3COC(=O)Nc2cccc(C(F)(F)F)c2)n1	Pf Dd2 growth 7.9µM
Cn1ccnc1C(=O)N1CCCN(S(C)(=O)=O)C(c2ccccc2)CC(=O)NCC1 (stereo not given)	none
Cc1ccc(C)c(Nc2nnc(-c3ccc(C)c(S(=O)(=O)N4CCN(C)CC4)c3)c3ccccc23)c1	none
O=C([C@@H]1C[C@H](F)CN1S(=O)(=O)c1cccc(Cl)c1)N1CCc2ccccc2C1	none
CNCc1ccccc1OC	none
C[S+](=O)([O-])Nc1cccc(N2C[C@@H]3C(C(=O)NC4CCOCC4)=NO[C@@H]3C2)c1	none
Cc1ccc(C(=O)N2CCCCCCNC(=O)[C@@H]3C[C@@H](c4nc(Cc5ccccc5)no4)C[C@@H]32)cn1	none
Cc1cccc(C(=O)N2CCCN(C(=O)C3CC3)C(c3ccccc3)CC(=O)NCC2)c1 (stereo not given)	none
Cc1cc(N2CCC(C)CC2)nc2ccc(NC(=O)Cc3ccccc3Br)cc12	none
O=C(c1ccc(F)c(F)c1)N1CCC[C@H]1c1nc(-c2ccccc2Cl)no1	none
O=C(NCc1ccccc1)N1Cc2[nH]cnc2C[C@H]1c1nc(-c2ccc3c(c2)OCO3)no1	none
Cc1cc(S(=O)(=O)N2CCCC(Cn3c(C)nc4cccnc43)C2)ccc1Cl (stereo not given)	none
CC(=O)Nc1ccc(C(=O)N2CCN(c3ccc(Cl)nn3)C(=O)C2)cc1	none
Cc1nc(-c2ccccc2Br)cc([C@H]2CN3CC[C@H]2C[C@@H]3CNC(=O)C2CC2)n1	none
CC1=C[C@@H](CO)[C@H](C(C)C)C[C@H]1CC(=O)NCc1ccc(C(F)(F)F)cc1	none
O=C(CN1CCSc2ccccc21)N1CCN(c2cccc(Cl)c2)CC1	none
CCN(CC)CCSc1nc2ccccc2c(=O)n1-c1ccc(Cl)cc1	Pf Dd2 growth 7.9µM
COc1cccc(CN(C)C(C)c2cccs2)c1 (stereo not given)	none
